The other results are listed elsewhere or left out. Values without a mark were called inactive. No rule for the calls is given here.
Assay: DNA intercalator displacement (FID) – biochemical, fluorescence, counter-screen for HCV NS3 helicase inhibitor project, dose response (AID 2172)
Settings: fluorescent intercalator displacement from DNA

COc1ccc(N2C(=O)/C(=C/c3ccco3)C(=O)NC2=S)cc1
IC50: 28.9 µM
